# Only some compounds are listed: those with a hit (about 4.1% of all), similar ones and a draw of the others.
# ssDAF12 agonist = activators of S. stercoralis DAF-12 nuclear receptor; hit rate 1% among 370,000; HEK293 ssDAF-12/GRIP1 lit1-tk-luc reporter, luminescence; % of 3 µM dafachronic acid response; activation, % at 6.8 µM;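 active = activation above the mean over all tested compounds plus 3 SD, cut at about 0.9% in these data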;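 also: 0% = DMSO-only wells and 100% = 3 µM delta7-dafachronic acid wells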
# hgDAF-12 ag = activates the H. glycines DAF-12 receptor ligand-binding domain | HEK293 GAL4-hgDAF12 UAS-luciferase reporter, agonist luminescence; normalized to butyrate control | activation, % at 6.8 µM | hit rate 1.8% among 370,000 | AID 687014;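 active = activation above a cutoff set at the mean of all screened compounds plus 3 SD, cut at about 10% in these data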;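 also: 0% = DMSO wells and 100% = sodium butyrate wells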
# hcDAF12 agonist = activates DAF-12 receptor from parasite H. contortus | AID 652067 | hit rate 1.4% among 370,000 | activation, % at 6.8 µM | HEK293 hcDAF-12 lit1-tk-luc reporter, luminescence; 0% DMSO, 100% Δ7-dafachronic acid;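 active = activation above the mean of all tested compounds plus 3 SD, cut at about 5.5% in these data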;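 also: 100% = response to 3 µM Δ7-dafachronic acid high control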
# DAX1 inh-1 = NR0B1 (DAX1) inhibition | P51843 | HEK293 Gal4-DAX1 luciferase reporter, luminescence | inhibition, % at 6.75 µM | hit rate 0.99% among 340,000 | AID 504766;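 active = inhibition above the mean over all tested compounds plus 3 SD, cut at about 4.2% in these data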;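 also: 0% = DAX1-transfected cells with DMSO and 100% = empty-vector control cells with DMSO; inhibition shows as a rise in luminescence from relieved DAX1 repression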
# Target sequence (P51843 207-470 limits assumed): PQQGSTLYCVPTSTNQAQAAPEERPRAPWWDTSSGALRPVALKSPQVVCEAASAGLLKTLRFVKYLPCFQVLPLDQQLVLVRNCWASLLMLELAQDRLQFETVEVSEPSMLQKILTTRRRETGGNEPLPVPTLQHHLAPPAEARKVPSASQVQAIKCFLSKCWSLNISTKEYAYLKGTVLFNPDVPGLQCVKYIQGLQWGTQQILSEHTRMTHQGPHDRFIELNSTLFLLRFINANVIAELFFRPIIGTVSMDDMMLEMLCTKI
# DAX1 inh-2 = inhibitors of DAX1 repression of SF-1 activated StAR promoter; inhibition, % at 6.8 µM; AID 652010; HEK293T StAR-luciferase reporter, SF-1/DAX-1 repression relief; hit rate 1.1% among 370,000;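 active = inhibition above the mean over all tested compounds plus 3 SD, cut at about 3.6% in these data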;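 also: 0% = DAX-1 cells with DMSO and 100% = cells lacking DAX-1 with DMSO; higher inhibition means more luminescence from relief of DAX-1 repression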
# DAX1 inh confirm = confirmation of human DAX1 (NR0B1) inhibitors; shares compounds with DAX1 inh-2; HEK293T StAR-promoter luciferase reporter, SF-1/DAX-1 repression; inhibition, % at 6.8 µM; hit rate 87% among 2,400;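 active = inhibition above the average of every tested compound plus 3 SD, cut at about 3.8% in these data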;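 also: 0% = DAX-1 cells with DMSO and 100% = no DAX-1 control cells with DMSO; active compounds raise luminescence by relieving repression of the StAR reporter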
# SF1 AF2mut Luc = counter-screen for DAX1 inhibitors: nonselective inhibitors with SF-1 AF2 mutant. HEK293 StAR-luciferase, luminescence. inhibition, % at 6.8 µM. hit rate 78% among 2,400. shares compounds with DAX1 inh-2;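 active = inhibition above the mean of all tested compounds plus 3 SD, cut at about 3% in these data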;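 also: 0% = DAX-1 transfected cells with DMSO and 100% = cells without DAX-1 with DMSO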
# LXR ag = counter-screen for hcDAF-12 agonists: agonists of human LXR-beta; shares compounds with hcDAF12 agonist; HEK293 Gal4-LXR tk-luc reporter, luminescence, 24 h; normalized: DMSO 0%, positive control 100%; activation, % at 6.8 µM; 3,400 tested, under 10 active; AID 743027;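 active = mean percent activation of the reporter above a cutoff set as the average over tested compounds plus their standard deviation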
# hcDAF12 ag = hcDAF-12 agonism, confirmation assay; shares compounds with hcDAF12 agonist; HEK293 hcDAF-12 lit1-tk-luc reporter, luminescence; % of Δ7-dafachronic acid response; activation, % at 6.8 µM; hit rate 61% among 3,400;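 active = mean activation across triplicate tests above the threshold derived from the earlier primary screen, cut at about 5.5% in these data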;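 also: 0% = DMSO only wells and 100% = 3 µM Δ7-dafachronic acid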
# hgDAF12 ag = confirmation of H. glycines DAF-12 agonists. shares compounds with hgDAF-12 ag. activation, % at 6.8 µM. AID 743050. hit rate 80% among 3,300. HEK293 GAL4-hgDAF12 luciferase reporter, agonist mode; percent of butyrate response;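 active = mean activation over triplicate wells above the hit cutoff derived from the earlier primary screen, cut at about 11% in these data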;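 also: 0% = DMSO low control and 100% = 2 mM sodium butyrate high control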
# LXRb DAF12 ctr = activates human LXR-beta, counter-screen for DAF-12 agonists | AID 743051 | activation, % at 6.8 µM | HEK293 Gal4-LXR luciferase reporter, 24 h | shares compounds with hgDAF-12 ag | 3,300 tested, under 10 active;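 active = mean activation of the triplicate above a set limit carried over from the primary screen, none filed active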
# * = called active by the depositor; / = no result shown; ! = not active in a repeat.
SMILES,ssDAF12 agonist,hgDAF-12 ag,hcDAF12 agonist,DAX1 inh-1,DAX1 inh-2,DAX1 inh confirm,SF1 AF2mut Luc,hgDAF12 ag,LXRb DAF12 ctr,others
O=C1C(=Cc2ccc(F)cc2)CCc2ccccc21,1,22*,7.9*,/,9.5*,7.4*,3.3*,17*,1,LXR ag=2;hcDAF12 ag=5
Cc1ccc(C(=O)Nc2nc3ccccc3s2)s1,1,21*,12*,1,4.8*,16*,6.2*,22*,1,LXR ag=2;hcDAF12 ag=11*
Cc1ccc2nc(-c3cccc(Br)c3)c(Cc3ccsc3)n2c1,-1,15*,3,/,4.5*,3,1,5,0,
Cn1nc(C(C)(C)C)cc1NC(=O)C1(C)CCN1C(=O)Cc1ccc(-c2ccccc2)cc1 (stereo not drawn),-2,3,-3,/,0,/,/,/,/,
O=C(O)CC/C(=N/NC(=O)c1cccs1)c1ccccc1,1,14*,9.6*,3,5.8*,3.8*,3.3*,11*,0,LXR ag=0;hcDAF12 ag=2
O=C(O)/C=C/C(=O)NNC(=O)c1ccc(Cl)cc1Cl,-1,0,3,-1,0,/,/,/,/,
CNc1ccccc1-c1nc2ccccc2n(C)c1=O,-1,0,2,0,-1,/,/,/,/,
O=[N+]([O-])c1ccc2nc(-c3ccncc3)[nH]c2c1,-1,4,2,3,0,/,/,/,/,
c1ccc(Cn2c(SCc3nc4ccccc4s3)nnc2-c2ccco2)cc1,0,1,2,0,-1,/,/,/,/,
Clc1ccc(N2CCN(c3cnc4ccccc4n3)CC2)cc1,-1,1,-1,0,0,/,/,/,/,
COc1cccc(C(C)(O)c2nc(-c3cccc(NC(C)=O)c3)cs2)c1 (stereo not drawn),-1,2,0,/,-1,/,/,/,/,
O=c1[nH]c(=O)n(C2CC(O)C(CO)O2)cc1Br (stereo not drawn),-1,15*,6.2*,3,11*,18*,6.8*,20*,0,
COc1ccc(/C=N/NC(=S)Nc2ccccc2)cc1,-1,26*,3,1,7.7*,10*,5.8*,15*,1,
CC1(C(=O)N2CCC(Oc3cccnc3)CC2)CC1,-1,4,0,/,0,/,/,/,/,
Fc1ccc(CNC2CCN(Cc3ccccc3)CC2)cc1,0,4,-1,2,1,/,/,/,/,
Cc1nc2cc(NC(=O)Nc3ccccc3Cl)ccc2n1C,0,15*,7.1*,-2,12*,19*,8.4*,20*,1,LXR ag=2;hcDAF12 ag=7.8*
Cc1ccc(Cc2c(-c3cccc(Br)c3)nc3c4ccccc4ccn23)cc1,1,4,5,/,1,/,/,/,/,
CC(=O)N1C[C@@H](CO)[C@@H]2C[C@H]1c1ccccc1N2C,-1,3,0,/,0,/,/,/,/,
O=C(COc1ccccc1[N+](=O)[O-])Nc1ccc2c(c1)OCO2,0,15*,9.2*,3,6.7*,6.8*,4.1*,12*,1,LXR ag=1;hcDAF12 ag=5.8*
CC(C)(C)c1ccc(-c2nnc(SCC(=O)c3ccc([N+](=O)[O-])cc3)n2-c2ccc(Cl)cc2)cc1,-1,2,-1,/,-2,/,/,/,/,
Cc1ccc(NC(=O)Nc2cccs2)nc1,0,9,0,2,0,/,/,/,/,
Cc1ccc(NC(=O)c2ccccc2)s1,0,20*,6.9*,0,4.5*,15*,11*,15*,1,LXR ag=1;hcDAF12 ag=8.3*
COc1ccc(C(=O)NN/C(=N/S(=O)(=O)c2ccc(C)cc2)c2ccccc2)cc1,0.9*,14*,3,3,4.6*,9.2*,4.4*,19*,1,
O=C(Nc1cccc(Cl)c1)Nc1cccc(C(=O)O)c1,1,10,1,/,1,/,/,/,/,
COc1ccc(C(=O)NCC2CCN(C(=O)C(=O)c3cc4ccccc4o3)CC2)c(OC)c1,-1,1,-2,/,-1,/,/,/,/,
Cc1ccc(NC(=S)N/C(=N/S(=O)(=O)c2ccccc2)c2ccccc2)cc1,0,18*!,2,3,5.6*!,3,3,13*,0,
CCCc1nc2c3ccccc3ccn2c1Cc1ccc(C)cc1,2.3*,18*,12*,/,6.0*,8.0*,4.3*,11*,1,LXR ag=1;hcDAF12 ag=13*
N=NC(=O)c1ccccc1Nc1c(O)[nH]c2ccccc12,2.3*,15*,13*,-3,6.1*,11*,7.8*,16*,1,LXR ag=1;hcDAF12 ag=14*

# Screening data from PubChem BioAssay.
